# Bioassay records from PubChem.
# GPT2 inh – GPT2 alanine aminotransferase inhibition | Potency, µM (top dose mostly 57.7 µM), for inactives: top-dose activity change, negative = inhibition, usual class: inhibitors | Recombinant GPT2, coupled pyruvate oxidase/HRP Amplex Red fluorescence | Q8TD30 | 100,000 tested, 0.25% active | AID 1671188; also: nearly all actives have a fitted effect of over 60% in size
#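 Fluorescence of coupled pyruvate oxidase/HRP/Amplex Red system (50uM Amplex, 30 min, dark) reports pyruvate formed by GPT2. Enzyme reaction: 10ng/uL GPT2, 2mM L-alanine, 250uM a-KG, 30 min room temperature, pH 7.5; 50uM AOA control.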
# 3T3 cytotox – kills NIH 3T3 cells; NIH 3T3 viability, CellTiter-Glo ATP luminescence, 48-72 h; Potency, µM (titrated, usually from 96.7 µM), inactives show top-dose activity change, negative = cytotoxicity, usual class: inhibitors; 94,000 tested, 4.3% active; AID 1345082; also: nearly all actives have a fitted effect of over 55% in size
#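 Cytotoxicity is measured as loss of cellular ATP: NIH 3T3 cells (400/well) are exposed to compound for 48 or 72 hr at 37 °C, then CellTiter-Glo luminescence is imaged after 10 min at room temperature.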
# FLuc inh – Photinus pyralis luciferase inhibition | P08659 | purified P. pyralis luciferase, luminescence, biochemical | Potency, µM (top dose mostly 115 µM), most hits filed as inhibitors | 76,000 tested, 2.5% active; also: nearly all actives have a fitted effect of over 65% in size
# Target sequence (P08659 whole entry, looked up): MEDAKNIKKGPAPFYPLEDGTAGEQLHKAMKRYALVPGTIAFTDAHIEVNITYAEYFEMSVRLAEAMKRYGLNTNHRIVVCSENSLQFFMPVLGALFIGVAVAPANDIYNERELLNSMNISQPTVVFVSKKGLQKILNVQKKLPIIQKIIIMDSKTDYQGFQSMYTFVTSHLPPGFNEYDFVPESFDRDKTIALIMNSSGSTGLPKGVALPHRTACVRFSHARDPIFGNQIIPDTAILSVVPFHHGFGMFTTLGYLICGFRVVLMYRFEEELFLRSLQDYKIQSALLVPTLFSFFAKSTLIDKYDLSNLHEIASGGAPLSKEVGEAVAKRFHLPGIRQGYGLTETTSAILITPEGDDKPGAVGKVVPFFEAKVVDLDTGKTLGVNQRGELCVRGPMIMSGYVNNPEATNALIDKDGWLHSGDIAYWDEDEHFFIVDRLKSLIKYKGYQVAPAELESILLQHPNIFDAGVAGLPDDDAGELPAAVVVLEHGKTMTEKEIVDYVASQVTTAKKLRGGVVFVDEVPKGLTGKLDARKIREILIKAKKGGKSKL
#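 Luminescence read by CCD imager after adding enzyme (10nM final) to wells holding compound, titrated in qHTS. Substrates 10uM each D-luciferin and ATP; buffer 50mM Tris acetate pH 7.5, 10mM Mg acetate, Tween-20, BSA.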
# hNpr1 antagonist – blocks ANP-stimulated signaling of human Npr1 receptor; HEK293 hNpr1 GloSensor cGMP, ANP-stimulated luminescence; 76,000 tested, 1.6% active; Potency, µM (top dose mostly 46.3 µM), for the others: at the top dose activity change, negative = inhibition, usual class: inhibitors; P16066; AID 1347048; calls by dose curve; also: nearly all actives have a fitted effect of over 60% in size
#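 HEK293 cells stably expressing human Npr1 and cGMP GloSensor pGS-40F, loaded 2 h with 2% GloSensor reagent, given compound 30 min at room temperature. Luminescence read before and 20 min after 0.1 nM hNppA.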
# HEK cytotox – HEK 293 cell cytotoxicity; 94,000 tested, 6.6% active; HEK 293 viability, ATP luminescence (CellTiter-Glo), 48-72 h; AID 1345083; Potency, µM (highest dose often 115 µM), without a hit: at the highest dose activity change, negative = cytotoxicity, actives largely listed as inhibitors; also: nearly all actives have a fitted effect of over 60% in size
#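 Viability of HEK 293 cells, plated at 250 cells/well, was judged by cellular ATP after compound treatment for 48 or 72 hr. Luminescence was imaged 10 min after CellTiter-Glo addition at room temperature.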
# * hit, by the source's call; i = inactive; ? = inconclusive; . = not tested or not shown; ! = a repeat was not active; [ ] = dose if it differs, or a comment. The list is not random: actives were taken first. Their share in the collection is about 10%. Unless noted, calls follow the shape of the dose curve; as a rule, active = well fitted curve in the direction sought with a large enough effect; inconclusive = small, poorly fitted or top-dose-only effect, or another doubt; inactive = no such curve, though single readings can be large; an effect the other way counts as inactive or inconclusive. % is scaled to controls: 0 for no effect and ±100 for the full control effect; potency is read from the fitted curve at half-maximal effect.
SMILES,GPT2 inh,3T3 cytotox,FLuc inh,hNpr1 antagonist,HEK cytotox
COc1cccc(-c2cc(C(=O)N3CCC(Cn4cccn4)CC3)[nH]n2)c1,2%,?,32µM*,1%,-1%
COc1cccc(CN[C@H]2[C@H](O)[C@H](O)C[C@@H]2c2cccnc2)c1,-9%[88.5 µM],i,i,-10%[70.6 µM],2%[172 µM]
CC[C@H](CO)Nc1nc(NCc2ccccc2)c2ncn(C(C)C)c2n1,i,.,.,.,.
CN1CCC(Cn2ccc3c(N4CCOCC4)nc(-c4cccc(N[S+](C)(=O)[O-])c4)cc32)CC1,i,?,i,0%,?
Cc1ccc(C)c(OCC(=O)c2ccc3c(c2)N(C(C)C(=O)NCC2CCCO2)C(=O)CO3)c1 (centres undefined),-5%,-22%,i,6%,45µM*
Cc1ccc(-c2noc([C@@H]3C[C@H](NS(=O)(=O)c4ccc5ccccc5c4)CN3C)n2)cc1,1%,?,20µM*,-22%,?
COc1ccc(S(=O)(=O)Nc2nnc(CC(C)C)s2)cc1,i,.,.,.,.
c1ccc(CCN2CCNc3cc(-c4cn[nH]c4)ncc3C2)cc1,1%[88.5 µM],89µM*,i,-27%[70.6 µM],?
OC(c1cccc(C(F)(F)F)c1)c1nc(Nc2ccc(F)cc2F)n[nH]1 (centres undefined),3%[88.5 µM],71µM*,i,-26%[70.6 µM],79µM*
COC(=O)[C@@H](Cc1cccnc1)NC(=O)[C@H]1CN(C(C)=O)CCN1C(C)=O,-6%[88.5 µM],-1%[138 µM],i,7%[70.6 µM],-6%[172 µM]
Cc1ccc(C(=O)N2CCC3(CC2)N=C(c2ccc(C)cc2)NO3)cc1,-2%,-29%,35µM*,-24%,-17%
COc1ccccc1C(=O)NC1CCN(Cc2cccc(-c3ccc(SC)cc3)c2)CC1,.,28µM*,.,.,32µM*
COc1ccccc1CC(=O)N[C@@H]1CN(c2ncccn2)C[C@H]1CN(C)C,-21%,-2%,i,4%,1%
O=C(C1CCCN(Cc2cccc(-c3ccc(F)cc3F)c2)C1)N1CCCC1 (centres undefined),?,?,.,.,28µM*
O=C(NCCNC(=O)c1ccc(-c2cccc(C(F)(F)F)c2)cc1)c1ccncc1,.,?,.,.,40µM*
CC1(c2noc(-c3ccccn3)n2)CCN(C(=O)CCCc2nc3ccccc3s2)CC1,5%,?,i,?,40µM*
COc1ccc(-c2cc(-c3ccncc3)c3cncn3c2)cn1,-14%[88.5 µM],?,i,-3%[70.6 µM],?
COc1ccc2nc3n(c2c1)[C@@H](CNS(=O)(=O)Cc1ccccc1)COC3,i,89µM*,i,-17%[70.6 µM],?
CCN(CC)C(=S)SSC(=S)N(CC)CC,11µM*!,.,.,.,.
O=C(Nc1cnc(-c2cccc(Cl)c2)nc1)c1ccccc1F,3%,4%,1µM*,-15%,-2%
CC(C)(C)c1[nH]nc2c1C(c1ccnc3ccccc13)CC(=O)N2 (centres undefined),1%,32µM*,i,-5%,-8%
O=C(NCC1CC1)c1cn2cc(-c3cccc(C(F)(F)F)c3)sc2n1,-2%,-28%,.,.,?
COCc1ccc2c(c1)c(OC(C)(C)C(=O)Nc1ccn(C)n1)nn2Cc1cccnc1,i,?,i,1%[70.6 µM],-12%[172 µM]
O=C(NCCc1ccc(Cl)cc1)c1nc(-c2ccc(F)cc2)c2cnccn12,3%,-9%,i,0%,?
COc1ccc(CN2CCN(Cc3cc4ccccc4[nH]3)CC2CCO)c(C)c1C (centres undefined),3%,?,i,-22%,?
N#Cc1ccccc1CN1C[C@@H](CO)[C@H](NC(=O)c2ccccc2)C1,i,-17%,i,-15%,-36%
